A word on the AC50: it is the concentration at which the activity in the assay is half-maximal.

Results filed as inconclusive are left out. The source made the active and inactive calls. The calls were made as follows, unless noted: active = hit-call score of the fitted dose curve at least 0.9, where 1 is the maximum; inconclusive = response in the unintended direction; inactive = score below 0.9.

We go through 9 compounds from PubChem BioAssay (EPA / NIEHS).

A short description of test [1]: Tanguay_ZF_120hpf_EYE_legacy: (Legacy) Oregon State University Tanguay Lab 120 Hour Post-fertilization zebrafish Assay for Eye Malformation (AID 2283636).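 Also: binary presence or absence of eye malformation scored by brightfield in 120 hpf larvae.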 An outline of the steps:
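Static waterborne exposure of dechorionated zebrafish embryos (strain Tropical 5D), 6 to 120 hpf, sealed plates at 28C, 0.64% DMSO vehicle. Eye malformation is scored as a binary endpoint, with gain of signal analysed relative to DMSO.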

Test [2] can be described thus: Tanguay_ZF_120hpf_SNOU_legacy: (Legacy) Oregon State University Tanguay Lab 120 Hour Post-fertilization zebrafish Assay for Snout Malformation (AID 2283637). An outline of the steps: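 Dechorionated zebrafish, individually housed from 6 hpf in covered, sealed wells at 28C with 0.64% DMSO vehicle, were examined at 120 hpf for snout malformation. Responses were binary and analysed positive-direction relative to DMSO.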

The nature of test [3]: Tanguay_ZF_120hpf_JAW_legacy: (Legacy) Oregon State University Tanguay Lab 120 Hour Post-fertilization zebrafish Assay for Jaw Malformation (AID 2283638). An outline of the steps: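 Wild-type 5D embryos, chorion removed at 4 hpf, dosed singly from 6 hpf; 28C static, sealed, foil-covered, to 120 hpf. Endpoint: jaw defect yes/no (brightfield); mortality excludes scoring.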
A short description of test [4]: Tanguay_ZF_120hpf_OTIC_legacy: (Legacy) Oregon State University Tanguay Lab 120 Hour Post-fertilization zebrafish Assay for Otic Vesicle Malformation (AID 2283639). In short, it runs like this:
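Brightfield scoring at 120 hpf, binary present/absent; DMSO negative control, 5uM trimethyltin chloride positive control. Static exposure at 28C, final DMSO 0.64% (vol/vol). Dead embryos not scored for malformation.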

A short description of test [5]: Tanguay_ZF_120hpf_PE_legacy: (Legacy) Oregon State University Tanguay Lab 120 Hour Post-fertilization zebrafish Assay for Pericardial Edema (AID 2283640).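 As to AC50: potency for increased incidence of pericardial edema versus DMSO baseline.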 In short, it runs like this: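 Zebrafish larvae are exposed from early development to 120 hpf at 28C, with 0.64% DMSO final. Each surviving larva receives a yes/no pericardial edema call by brightfield imaging, analysed relative to the DMSO baseline.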

A short description of test [6]: Tanguay_ZF_120hpf_SOMI_legacy: (Legacy) Oregon State University Tanguay Lab 120 Hour Post-fertilization zebrafish Assay for Somite Malformation (AID 2283647). In short, it runs like this:
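Somitogenesis defects are recorded as binary calls in whole larvae at 120 hpf after continuous static chemical exposure starting at 6 hpf in dechorionated 5D embryos. DMSO serves as negative control and baseline.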

A short description of test [7]: Tanguay_ZF_120hpf_CFIN_legacy: (Legacy) Oregon State University Tanguay Lab 120 Hour Post-fertilization zebrafish Assay for Caudal Fin Malformation (AID 2283649). An outline of the steps: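 Single dechorionated 5D wild-type embryos are dosed at 6 hpf (final DMSO 0.64%) and held statically at 28C. Caudal fin malformation is recorded as present or absent at 120 hpf under brightfield, excluding dead embryos.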

Test [8] is described as follows: Tanguay_ZF_120hpf_PIG_legacy: (Legacy) Oregon State University Tanguay Lab 120 Hour Post-fertilization zebrafish Assay for Pigmentation Malformation (AID 2283650). An outline of the steps: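 Endpoint is incidence of abnormal pigmentation at 120 hpf in dechorionated 5D zebrafish exposed singly from 6 hpf at 28C, DMSO vehicle at 0.64%. Embryos dying by 24 or 120 hpf are excluded from scoring.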

Test [9] is described as follows: Tanguay_ZF_120hpf_CIRC_legacy: (Legacy) Oregon State University Tanguay Lab 120 Hour Post-fertilization zebrafish Assay for Circulatory Malformation (AID 2283651). An outline of the steps:
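Static exposure, 6–120 hpf, 28C, sealed and dark; one dechorionated 5D embryo/well; DMSO 0.64% v/v final. Binary circulation endpoint by brightfield; dead embryos not scored.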

A short description of test [10]: Tanguay_ZF_120hpf_TRUN_legacy: (Legacy) Oregon State University Tanguay Lab 120 Hour Post-fertilization zebrafish Assay for Truncated Body (AID 2283655). An outline of the steps:
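Single dechorionated zebrafish embryos received test chemical from 6 hpf in 0.64% DMSO, kept at 28C. At 120 hpf, brightfield inspection noted any truncated body.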

Test [11] is described as follows: Tanguay_ZF_120hpf_NC_legacy: (Legacy) Oregon State University Tanguay Lab 120 Hour Post-fertilization zebrafish Assay for Notochord and Tail Malformation (AID 2283656). In short, it runs like this: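 Binary notochord-distortion calls, made by brightfield inspection, form the read-out; activity is fitted in the positive direction against DMSO. Exposure ran statically from 6 to 120 hpf at 28C with 0.64% DMSO.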

Test [12] can be described thus: Tanguay_ZF_120hpf_AXIS_legacy: (Legacy) Oregon State University Tanguay Lab 120 Hour Post-fertilization zebrafish Assay for Body Axis Malformation (AID 2283635). In short, it runs like this: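 Each dechorionated embryo was exposed alone from 6 hpf, with DMSO at 0.64% (vol/vol) and trimethyltin chloride 5 uM as positive control. Axis malformation was recorded at 120 hpf unless the embryo had died.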

Test [13] can be described thus: Tanguay_ZF_120hpf_PFIN_legacy: (Legacy) Oregon State University Tanguay Lab 120 Hour Post-fertilization zebrafish Assay for Pectoral Fin Malformation (AID 2283648).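 Also: each larva judged yes or no for fin defect by brightfield with dead larvae skipped.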 An outline of the steps: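 Scoring of pectoral fin malformation was binary, made at 120 hpf on larvae exposed statically from 6 hpf after enzymatic chorion removal. Activity was fitted upward relative to DMSO controls at 0.64% (vol/vol).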

Test [14] can be described thus: Tanguay_ZF_120hpf_SWIM_legacy: (Legacy) Oregon State University Tanguay Lab 120 Hour Post-fertilization zebrafish Assay for Swim Bladder Malformation (AID 2283654).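 Also: swim bladder malformation in each larva scored yes or no under brightfield.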 In short, it runs like this:
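Static waterborne exposure of single dechorionated Tropical 5D zebrafish embryos, 6–120 hpf, 28C, 0.64% DMSO final. Read-out: swim bladder malformation, present/absent, relative to DMSO negative control; trimethyltin chloride 5uM served as positive control.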

Read-out in test [15]: solute carrier (SLC22A6), SLC22A6 (gene 9356)
Put plainly: LTEA_HepaRG_SLC22A6: Life Technologies and Expression Analysis (LTEA) Assay for solute carrier (SLC22A6) using HepaRG (AID 2283653; active = hit-call score of the fitted dose curve at least 0.9, where 1 is the maximum; inactive = score below 0.9). To be noted: mRNA level, 48 h; actives raise or lower the signal. An outline of the steps:
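Gene-expression endpoint in HepaRG hepatic cells: duplicate 8-point concentration-response, highest 100 uM, 48 h treatment in serum-free medium with 0.5% DMSO. SLC22A6 expression measured by qRT-PCR, normalised to ACTB/GAPDH/POLR2A.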

Read-out in test [16]: solute carrier (SLC10A1), SLC10A1 (gene 6554)
Put plainly: LTEA_HepaRG_SLC10A1: Life Technologies and Expression Analysis (LTEA) Assay for solute carrier (SLC10A1) using HepaRG (AID 2283657; active = hit-call score of the fitted dose curve at least 0.9, where 1 is the maximum; inactive = score below 0.9). The note with it: mRNA level, 48 h; actives raise or lower the signal. An outline of the steps: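 Cryopreserved HepaRG cells are thawed, plated and cultured 48 h; medium is then switched to serum-free induction medium and chemicals added (8 points, max 100 uM, 0.5% DMSO). After 48 h, RNA is isolated and SLC10A1 quantified by qRT-PCR.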

Read-out in test [17]: matrix metalloproteinase-1 (MMP1), MMP1 (gene 4312)
Put plainly: LTEA_HepaRG_MMP1: Life Technologies and Expression Analysis (LTEA) Assay for matrix metalloproteinase-1 (MMP1) using HepaRG (AID 2283658; active = hit-call score of the fitted dose curve at least 0.9, where 1 is the maximum; inactive = score below 0.9). The note with it: mRNA level, 48 h; actives raise or lower the signal. In short, it runs like this: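 In this screen, human liver HepaRG cultures receive each chemical in duplicate for 48 h (top 100 uM, 0.5% DMSO). MMP1 expression is then quantified by TaqMan qRT-PCR with ACTB/GAPDH/POLR2A normalization.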

Test [18] can be described thus: Tanguay_ZF_120hpf_BRAI_legacy: (Legacy) Oregon State University Tanguay Lab 120 Hour Post-fertilization zebrafish Assay for Brain Malformation (AID 2283641). In short, it runs like this: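 Static exposure of staged wild-type embryos until 120 hpf, kept at 28C with light excluded and final DMSO of 0.64% (vol/vol). Presence or absence of brain malformation was noted under brightfield; mortality precluded scoring.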

Read-out in test [19]: kallikrein-3 (KLK3), KLK3 (gene 354)
Put plainly: LTEA_HepaRG_KLK3: Life Technologies and Expression Analysis (LTEA) Assay for kallikrein-3 (KLK3) using HepaRG (AID 2283652; active = hit-call score of the fitted dose curve at least 0.9, where 1 is the maximum; inactive = score below 0.9). To be noted: mRNA level, 48 h; actives raise or lower the signal. In short, it runs like this: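 KLK3 transcript levels were measured by TaqMan qRT-PCR with normalisation to three housekeeping genes. HepaRG cultures received chemicals for 48 h at up to 100 uM (half-log, 8 points, 0.5% DMSO vehicle), fitted in both directions against DMSO.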

For test [20], the system named is Thyroperoxidase (TPO), gene 54314. Put plainly: CCTE_Simmons_AUR_rTPO: CCTE's Amplex UltraRed Assay for Thyroperoxidase (TPO) Inhibition, Simmons Lab (AID 2283662).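 Also: potency for loss of signal meaning inhibition of peroxidase activity.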 An outline of the steps:
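Cell-free peroxidase activity assay using rat thyroid gland microsomes with excess H2O2 (300 uM) and 25 uM Amplex UltraRed. Compounds tested from 5 nM to 87.5 uM; fluorescence measured after 30 min at 37C, analysed relative to DMSO baseline.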

`COCc1nnc(-c2ccc[n+]([O-])c2)n1-c1c(Cl)c(Cl)cc2[nH]c(=O)c(=O)[nH]c12`: the outcome in test [1], in [2], in test [3], in test [4], in test [5] and in test [6] was inactive. Further, the compound was classed as inactive in test [7], in [8], in test [9], in test [10] and in [11].

For `O=c1[nH]cnc2c1ncn2[C@H]1CC[C@@H](CO)O1`, the compound was classed as inactive in [12], in [1], in test [2], in test [4], in test [5] and in [6]. Besides, the compound was called inactive in test [13], in test [7], in test [8], in test [9], in test [14] and in test [10].

On to `COc1cc2c(c(OC)c1OC)-c1ccc(OC)c(=O)cc1[C@@H](NC(C)=O)CC2`, for which the compound was called inactive in [12], in test [1], in [2], in test [7], in test [9] and in test [15]. The call in [14], in test [11] and in test [17] was inactive. Further, the concentration at half-maximal activity (AC50) in test [4] is 25 µM (active); in [5], 26.2 µM (active); in test [6] it was 25.5 µM (active); in test [13], 21 µM (active); in test [8], 22.8 µM (active); in [16] it was 0.107 µM (active).

Consider `CCCC(CCC)C(=O)O`, for which the call in [12], in test [1], in [2], in [4], in test [5] and in test [18] was inactive. In addition, the call in test [13], in test [7], in [8], in [9], in [19] and in test [15] was inactive. The outcome in [14], in test [11], in test [16] and in test [17] was inactive.

Regarding `C=CN1CCCC1=O`, the compound was classed as inactive in test [12], in test [1], in test [2], in [4], in test [6] and in [13]. The result in test [8], in test [14] and in [10] was inactive.

On to `Cc1nccn1-c1ccc(Sc2cccc(C3(C(N)=O)CCOCC3)c2)cc1`, for which the compound was called inactive in test [1], in [2], in [3], in [4], in test [5] and in test [18]. Besides, the result in test [6], in test [13], in test [8], in [9] and in test [11] was inactive.

For the compound `CCc1cccc(CC)c1N`, the compound was called inactive in test [12], in [4], in [18], in [6], in [7] and in [8]. For the same compound, the outcome in test [9], in test [14] and in [11] was inactive.

For the compound `CCCCCCCCCC`, the outcome in [12], in test [1], in test [2], in test [4], in test [5] and in test [18] was inactive. Also, the call in test [6], in test [7], in test [8], in test [9], in test [14] and in test [11] was inactive.

Consider `CCc1ccc(O)c(C(C)(C)C)c1`, for which the result in [1], in test [2], in [4], in test [5], in test [18] and in test [6] was inactive. For the same compound, the compound was classed as inactive in [13], in test [7], in test [8], in test [9], in test [14] and in [11]. For the same compound, the AC50 in test [20] was 13 µM (active).
